Laboratory results published in PubChem BioAssay (EPA / NIEHS).
Active and inactive are the calls of the source. The calls were made as follows: active = hit-call score of the fitted dose curve at least 0.9, where 1 is the maximum; inactive = score below 0.9.

Assays:
[1] = CEETOX_H295R_ESTRADIOL: CeeTox H295R High-throughput Steroidogenesis Assay for Estradiol (AID 2283440); conditions: actives raise or lower the signal;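 also: estradiol secreted into medium quantified by LC-MS/MS after dansyl derivatisation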
Procedure, shortened: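 H295R, 48 h forskolin (10 uM) prestim → 48 h compound, 0.1% DMSO final. Estradiol in medium: MTBE extraction, dansyl chloride derivatization, LC-MS/MS. Fit bidirectional vs DMSO baseline; MTT viability in same wells.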

[2] = CEETOX_H295R_ESTRONE: CeeTox H295R High-throughput Steroidogenesis Assay for Estrone (AID 2283441); conditions: actives raise or lower the signal;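 also: estrone secreted into medium measured by LC-MS/MS after dansyl derivatization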;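 as to AC50: human adrenal H295R cells prestimulated with forskolin for two days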
Procedure, shortened: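 H295R cells prestimulated 48 h with 10 uM forskolin, then exposed 48 h to chemicals in 0.1% DMSO final; estrone in medium extracted with MTBE, dansyl-derivatized, quantified by HPLC-MS/MS; bidirectional fitting versus DMSO, viability by MTT.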

[3] = read-out: Tumor necrosis factor receptor superfamily member 6 (Homo sapiens) (UniProt P25445); assay: LTEA_HepaRG_FAS: Life Technologies and Expression Analysis (LTEA) Assay for Fas cell surface death receptor (FAS) using HepaRG (AID 2283447); conditions: mRNA level, 48 h; actives raise or lower the signal
Procedure, shortened: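 FAS transcript level was measured by TaqMan qRT-PCR against three housekeeping genes after 48 h chemical exposure. Cells were HepaRG, 0.5% DMSO vehicle, with a top concentration of 100 uM and half-log dilutions over eight points, in duplicate.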

[4] = read-out: Fatty acid synthase (Homo sapiens) (UniProt P49327); assay: LTEA_HepaRG_FASN: Life Technologies and Expression Analysis (LTEA) Assay for Fatty Acid Synthase (FASN) using HepaRG (AID 2283448); conditions: mRNA level, 48 h; actives raise or lower the signal;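 also: differentiated human HepaRG liver cells in serum-free induction medium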
Procedure, shortened: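 FASN expression changes, up or down relative to 0.5% DMSO, were measured by qRT-PCR in human HepaRG cells after 48 h treatment with chemicals at eight concentrations (half-log steps from 100 uM).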

[5] = read-out: Cyclin D2 (CCND2), CCND2 (gene 894); assay: LTEA_HepaRG_CCND2: Life Technologies and Expression Analysis (LTEA) Assay for Cyclin D2 (CCND2) using HepaRG (AID 2283449); conditions: mRNA level, 48 h; actives raise or lower the signal
Procedure, shortened: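 Read-out is CCND2 mRNA level measured by qRT-PCR in human HepaRG liver cells and normalised to three housekeeping genes. Chemicals were applied for 48 h at up to 100 uM, with gain or loss fitted relative to 0.5% DMSO.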

[6] = read-out: Cyclin Dependent Kinase Inhibitor 1A (CDKN1A), CDKN1A (gene 1026); assay: LTEA_HepaRG_CDKN1A: Life Technologies and Expression Analysis (LTEA) Assay for Cyclin Dependent Kinase Inhibitor 1A (CDKN1A) using HepaRG (AID 2283450); conditions: mRNA level, 48 h; actives raise or lower the signal
Procedure, shortened: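 HepaRG, 48 h dosing, 8-pt half-log series from 100 uM top, 0.5% DMSO vehicle, duplicates. Readout: TaqMan qRT-PCR of CDKN1A transcript, housekeeping-normalized (ACTB, GAPDH, POLR2A). Up/down curve fit relative to DMSO.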

[7] = read-out: Cyclin D1 (CCND1), CCND1 (gene 595); assay: LTEA_HepaRG_CCND1: Life Technologies and Expression Analysis (LTEA) Assay for Cyclin D1 (CCND1) using HepaRG (AID 2283451); conditions: mRNA level, 48 h; actives raise or lower the signal;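 as to AC50: differentiated human HepaRG liver cells in serum-free induction medium; TaqMan qRT-PCR transcript level normalised to ACTB GAPDH and POLR2A housekeeping genes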
Procedure, shortened: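 qRT-PCR (Fluidigm 96.96 array) read-out of transcript level, housekeeping-normalized (ACTB/GAPDH/POLR2A). HepaRG cells, 48 h chemical exposure, 8-point half-log series from 100 uM, 0.5% DMSO vehicle; gain or loss relative to DMSO baseline.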

[8] = read-out: catalase (CAT), CAT (gene 847); assay: LTEA_HepaRG_CAT: Life Technologies and Expression Analysis (LTEA) Assay for catalase (CAT) using HepaRG (AID 2283452); conditions: mRNA level, 48 h; actives raise or lower the signal
Procedure, shortened: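 Expression of CAT was quantified by TaqMan qRT-PCR with ACTB/GAPDH/POLR2A normalization after 48 h chemical exposure of HepaRG. Eight-point half-log series, top 100 uM, in 0.5% DMSO; gain or loss fitted against vehicle.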

[9] = read-out: Cytochrome P450 (CYP1A1), CYP1A1 (gene 1543); assay: LTEA_HepaRG_CYP1A1: Life Technologies and Expression Analysis (LTEA) Assay for Cytochrome P450 (CYP1A1) using HepaRG (AID 2283454); conditions: mRNA level, 48 h; actives raise or lower the signal
Procedure, shortened: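 qRT-PCR read-out: CYP1A1 transcript normalized to three housekeeping genes, fitted bidirectionally against 0.5% DMSO vehicle baseline. Human HepaRG cells, 48 h chemical exposure, 8-point half-log series topping at 100 uM.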

[10] = read-out: CFLAR gene, CFLAR (gene 8837); assay: LTEA_HepaRG_CFLAR: Life Technologies and Expression Analysis (LTEA) Assay for CFLAR gene using HepaRG (AID 2283455); conditions: mRNA level, 48 h; actives raise or lower the signal
Procedure, shortened: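 HepaRG, 48 h exposure, 8-pt conc-response (100 uM top, half-log), 0.5% DMSO vehicle, duplicates. CFLAR expression by qRT-PCR; ACTB/GAPDH/POLR2A normalization; gain or loss fit vs DMSO baseline.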

[11] = read-out: Forkhead box O1 (FOXO1), FOXO1 (gene 2308); assay: LTEA_HepaRG_FOXO1: Life Technologies and Expression Analysis (LTEA) Assay for Forkhead box O1 (FOXO1) using HepaRG (AID 2283456); conditions: mRNA level, 48 h; actives raise or lower the signal
Procedure, shortened: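 Readout is FOXO1 transcript level by multiplexed qRT-PCR against three housekeeping genes, curve-fitted in both directions relative to 0.5% DMSO vehicle. Human HepaRG cultures received chemicals for 48 h, up to 100 uM in half-log steps.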

[12] = read-out: growth arrest and DNA damage 45 (GADD45A), GADD45A (gene 1647); assay: LTEA_HepaRG_GADD45A: Life Technologies and Expression Analysis (LTEA) Assay for growth arrest and DNA damage 45 (GADD45A) using HepaRG (AID 2283458); conditions: mRNA level, 48 h; actives raise or lower the signal
Procedure, shortened: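 Cells plated and cultured 48 h, switched to serum-free induction medium, then dosed for 48 h (100 uM top, half-log dilutions, 0.5% DMSO). RNA was isolated and transcript measured by Fluidigm qRT-PCR.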

[13] = read-out: Forkhead box O3 (FOXO3), FOXO3 (gene 2309); assay: LTEA_HepaRG_FOXO3: Life Technologies and Expression Analysis (LTEA) Assay for Forkhead box O3 (FOXO3) using HepaRG (AID 2283459); conditions: mRNA level, 48 h; actives raise or lower the signal
Procedure, shortened: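 HepaRG, 48 h post-dose; 8 conc., half-log from 100 uM, 0.5% DMSO, duplicates; serum-free induction medium. Readout: FOXO3 mRNA, TaqMan qRT-PCR, housekeeping-normalized. Bidirectional curve fit vs DMSO baseline.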

[14] = read-out: ABC Transporter (ABCB1), ABCB1 (gene 5243); assay: LTEA_HepaRG_ABCB1: Life Technologies and Expression Analysis (LTEA) Assay for ABC Transporter (ABCB1) using HepaRG (AID 2283460); conditions: mRNA level, 48 h; actives raise or lower the signal
Procedure, shortened: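 Expression of ABCB1 was quantified by qRT-PCR against three housekeeping genes after human HepaRG cultures received test chemicals for 48 hours. Concentrations spanned eight half-log steps topping at 100 uM in 0.5% DMSO; gain or loss of signal was fitted relative to vehicle.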

[15] = read-out: growth arrest and DNA damage 45 (GADD45B), GADD45B (gene 4616); assay: LTEA_HepaRG_GADD45B: Life Technologies and Expression Analysis (LTEA) Assay for growth arrest and DNA damage 45 (GADD45B) using HepaRG (AID 2283461); conditions: mRNA level, 48 h; actives raise or lower the signal
Procedure, shortened: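 qRT-PCR read-out (Fluidigm TaqMan, housekeeping-normalized) of mRNA change in human HepaRG cells after 48 h chemical exposure; 8-point curve, top 100 uM, half-log steps, 0.5% DMSO vehicle; gain or loss fitted relative to DMSO baseline.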

[16] = read-out: ABC Transporter (ABCC3), ABCC3 (gene 8714); assay: LTEA_HepaRG_ABCC3: Life Technologies and Expression Analysis (LTEA) Assay for ABC Transporter (ABCC3) using HepaRG (AID 2283462); conditions: mRNA level, 48 h; actives raise or lower the signal
Procedure, shortened: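 qRT-PCR read-out of ABCC3 transcript, normalized to three housekeeping genes (ACTB, GAPDH, POLR2A), after 48 h chemical exposure of human HepaRG cells. Eight half-log concentrations, highest 100 uM, in 0.5% DMSO; gain or loss fitted relative to DMSO baseline.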

[17] = CEETOX_H295R_DOC: CeeTox H295R High-throughput Steroidogenesis Assay for DOC (AID 2283439); conditions: actives raise or lower the signal
Procedure, shortened: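 Readout: 11-deoxycorticosterone in culture medium by reverse-phase C18 HPLC with ESI+ tandem MS after MTBE extraction. Cells: H295R, forskolin-primed (10 uM, 48 h), chemical-treated 48 h; DMSO 0.1% final. Activity fitted bidirectionally versus DMSO.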

[18] = CEETOX_H295R_TESTO: CeeTox H295R High-throughput Steroidogenesis Assay for Testosterone (TESTO) (AID 2283457); conditions: actives raise or lower the signal
Procedure, shortened: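 Readout: testosterone quantified by HPLC-MS/MS (C18, ESI positive) after MTBE liquid-liquid extraction of culture medium. Cells were H295R, 48 h chemical exposure per OECD 456 with modifications. Gain or loss of signal fitted relative to DMSO.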

Measured: AC50

Sequence of Fatty acid synthase (Homo sapiens) (P49327 whole entry, looked up): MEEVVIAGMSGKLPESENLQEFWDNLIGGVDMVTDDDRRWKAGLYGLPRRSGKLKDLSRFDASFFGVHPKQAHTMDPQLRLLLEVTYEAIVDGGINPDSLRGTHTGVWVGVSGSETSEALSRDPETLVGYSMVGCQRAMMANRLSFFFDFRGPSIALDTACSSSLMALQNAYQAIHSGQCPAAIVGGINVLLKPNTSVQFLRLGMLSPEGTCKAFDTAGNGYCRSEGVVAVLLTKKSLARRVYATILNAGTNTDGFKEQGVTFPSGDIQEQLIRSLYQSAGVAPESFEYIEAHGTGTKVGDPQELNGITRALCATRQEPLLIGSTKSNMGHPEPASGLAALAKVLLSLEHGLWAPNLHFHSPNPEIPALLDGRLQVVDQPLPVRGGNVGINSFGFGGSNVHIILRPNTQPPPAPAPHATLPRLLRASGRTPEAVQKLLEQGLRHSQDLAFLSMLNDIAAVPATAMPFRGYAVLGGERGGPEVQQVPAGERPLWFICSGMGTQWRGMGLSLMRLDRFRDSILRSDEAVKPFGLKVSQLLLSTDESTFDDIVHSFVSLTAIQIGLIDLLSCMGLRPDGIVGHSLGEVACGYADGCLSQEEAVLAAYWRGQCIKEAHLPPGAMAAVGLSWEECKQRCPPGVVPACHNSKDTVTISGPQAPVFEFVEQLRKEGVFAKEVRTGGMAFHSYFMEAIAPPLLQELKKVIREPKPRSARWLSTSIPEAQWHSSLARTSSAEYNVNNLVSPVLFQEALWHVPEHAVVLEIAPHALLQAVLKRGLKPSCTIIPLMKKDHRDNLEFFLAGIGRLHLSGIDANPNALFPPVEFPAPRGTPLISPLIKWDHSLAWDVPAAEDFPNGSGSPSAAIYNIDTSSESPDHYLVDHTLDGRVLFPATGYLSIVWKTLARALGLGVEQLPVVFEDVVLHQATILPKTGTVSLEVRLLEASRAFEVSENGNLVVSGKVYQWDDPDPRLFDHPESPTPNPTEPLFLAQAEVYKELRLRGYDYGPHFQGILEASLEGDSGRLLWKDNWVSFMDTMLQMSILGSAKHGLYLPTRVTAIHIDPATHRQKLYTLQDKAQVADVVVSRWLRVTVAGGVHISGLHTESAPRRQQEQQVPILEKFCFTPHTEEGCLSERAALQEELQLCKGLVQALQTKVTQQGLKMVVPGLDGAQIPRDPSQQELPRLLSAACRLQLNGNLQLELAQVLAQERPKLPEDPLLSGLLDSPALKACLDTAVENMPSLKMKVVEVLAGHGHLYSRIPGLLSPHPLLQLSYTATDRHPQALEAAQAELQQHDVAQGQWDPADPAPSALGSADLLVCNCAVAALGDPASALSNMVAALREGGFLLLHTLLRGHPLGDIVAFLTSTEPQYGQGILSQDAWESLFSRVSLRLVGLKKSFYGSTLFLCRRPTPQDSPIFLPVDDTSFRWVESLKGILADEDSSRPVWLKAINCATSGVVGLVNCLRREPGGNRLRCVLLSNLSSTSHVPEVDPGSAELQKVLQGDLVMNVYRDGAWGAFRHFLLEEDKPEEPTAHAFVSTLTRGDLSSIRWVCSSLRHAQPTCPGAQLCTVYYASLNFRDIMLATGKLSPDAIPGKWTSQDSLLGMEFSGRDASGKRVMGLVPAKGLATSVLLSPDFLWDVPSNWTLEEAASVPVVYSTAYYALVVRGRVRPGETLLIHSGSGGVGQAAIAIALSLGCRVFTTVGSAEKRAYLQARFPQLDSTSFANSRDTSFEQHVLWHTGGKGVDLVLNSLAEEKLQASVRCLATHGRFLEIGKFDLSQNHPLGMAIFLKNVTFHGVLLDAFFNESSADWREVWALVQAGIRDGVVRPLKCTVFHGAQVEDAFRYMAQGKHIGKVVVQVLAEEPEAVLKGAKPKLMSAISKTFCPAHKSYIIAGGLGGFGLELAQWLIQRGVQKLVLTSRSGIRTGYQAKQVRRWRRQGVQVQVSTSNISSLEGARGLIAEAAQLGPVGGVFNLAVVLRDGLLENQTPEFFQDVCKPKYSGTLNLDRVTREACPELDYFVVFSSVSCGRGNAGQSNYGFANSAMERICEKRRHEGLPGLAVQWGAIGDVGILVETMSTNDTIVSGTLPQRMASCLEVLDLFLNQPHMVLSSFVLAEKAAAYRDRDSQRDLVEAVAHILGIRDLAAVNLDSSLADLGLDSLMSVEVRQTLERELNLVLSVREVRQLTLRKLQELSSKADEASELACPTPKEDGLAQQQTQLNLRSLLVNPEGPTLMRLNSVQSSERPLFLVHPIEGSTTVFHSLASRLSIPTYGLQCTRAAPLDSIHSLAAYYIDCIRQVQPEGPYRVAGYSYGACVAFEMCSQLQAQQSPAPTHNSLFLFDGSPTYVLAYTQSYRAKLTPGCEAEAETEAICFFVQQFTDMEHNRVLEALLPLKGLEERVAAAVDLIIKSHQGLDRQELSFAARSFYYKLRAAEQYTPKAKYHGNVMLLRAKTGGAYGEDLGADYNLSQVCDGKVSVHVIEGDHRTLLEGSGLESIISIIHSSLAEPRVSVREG

CC(=O)[C@H]1CC[C@H]2[C@@H]3CCC4=CC(=O)CC[C@]4(C)[C@H]3CC[C@]12C
inactive: [1] | [2] | [5] | [7] | [13]
active: [3] 60.6 µM | [4] 82.1 µM | [6] 16.8 µM | [8] 50 µM | [9] 34.6 µM | [10] 77.8 µM | [11] 80.5 µM | [12] 47.8 µM | [14] 79.3 µM | [15] 30 µM | [16] 28.2 µM

S=C([S-])NCCNC(=S)[S-].[Mn+2]
active: [3] 5.41 µM | [7] 0.485 µM | [8] 2.97 µM | [9] 8.74 µM | [10] 3.43 µM | [11] 9.26 µM | [12] 5.52 µM | [13] 3.51 µM | [14] 3.47 µM | [15] 5.56 µM | [16] 2.06 µM
inactive: [17] | [5] | [6]

O=C(Nc1ccc([N+](=O)[O-])cc1Cl)c1cc(Cl)ccc1O
active: [3] 3.08 µM | [7] 3.16 µM | [8] 2.85 µM | [9] 0.147 µM | [10] 2.33 µM | [11] 3.33 µM | [12] 4.29 µM | [14] 2.25 µM | [15] 3.32 µM | [16] 3.52 µM
inactive: [17] | [1] | [2] | [5] | [6] | [13]

CCN(Cc1c(F)cccc1Cl)c1c([N+](=O)[O-])cc(C(F)(F)F)cc1[N+](=O)[O-]
active: [2] 13.7 µM | [9] 14.8 µM | [15] 50 µM
inactive: [1] | [3] | [5] | [6] | [7] | [8] | [10] | [11] | [12] | [13] | [14] | [16]

CCCN(CCC)C(=O)SCC
inactive: [17] | [1] | [2] | [3] | [5] | [6] | [7] | [8] | [9] | [10] | [11] | [18] | [12] | [13] | [14] | [15] | [16]

CCCCC(CC)CN1C(=O)C2C3C=CC(C3)C2C1=O (centres undefined)
inactive: [17] | [1] | [2] | [3] | [5] | [7] | [10] | [11] | [12] | [13] | [15]
active: [6] 77.1 µM | [8] 77.2 µM | [9] 12.6 µM | [14] 12.5 µM | [16] 50 µM
